Results: the supplement of paper PMC7057948, “A genome-wide approach for identification and characterisation of metabolite-inducible systems” (Nature Communications, 2020)

test system: PhhR/P_H16_RS18365 L-phenylalanine biosensor (pEH137); test: relative induction of RFP reporter vs primary effector; higher = stronger activation; details: inducer concentration 5 mM; 6 h; Cupriavidus necator H16; minimal medium + 0.4% gluconate
Method: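 Orthogonality screen of 21 primary inducers against 21 transcription factor/inducible promoter–mRFP biosensors in C. necator H16 in minimal medium, robotic 96-well format, 5 mM inducer, 30 °C. OD-normalised RFP fluorescence was read 6 h later and expressed as relative induction (%) = 100 × (FL compound − FL uninduced)/(FL primary inducer − FL uninduced); mean of n=4. Cognate pairs (100% by definition) omitted.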

Compound	relative induction of RFP reporter
NCCC(=O)O [β-alanine]	-0.6%
C=CC(=O)O [acrylate]	-0.318%
CC(=O)C(C)O (configuration not stated) [acetoin]	-0.273%
OC1OC[C@H](O)[C@H](O)[C@H]1O (mixture of isomers) [L-arabinose]	-0.00622%
O=C(O)CCO [3-hydroxypropanoate]	-0.273%
O=C(O)c1ccccc1O [salicylate]	-0.155%
C=C(CC(=O)O)C(=O)O [itaconate]	-0.415%
O=C(O)CS(=O)(=O)O [sulfonatoacetate]	-0.174%
O=C(O)C1CCCCC1 [cyclohexane-1-carboxylate]	-0.0509%
Nc1ccccc1C(=O)C[C@H](N)C(=O)O [L-kynurenine]	-0.316%
O=CO [formate]	-0.0153%
O=c1[nH]c(=O)c2nc[nH]c2[nH]1 [xanthine]	-0.134%
O=C(O)c1ccc(O)c(O)c1 [3,4-dihydroxybenzoate]	-0.638%
N[C@@H](Cc1ccc(O)cc1)C(=O)O [L-tyrosine]	-0.541%
O=C(O)C(=O)c1ccccc1 [phenylglyoxylate]	-0.366%
O=C(O)C(O)C(O)C(=O)O (configuration not stated) [tartrate]	0.258%
O=C(O)c1ccccc1 [benzoate]	-0.383%
